The target of this experiment is Genome polyprotein (Dengue virus type 2 (strain 16681-PDK53)) (UniProt P29991). Nature of the experiment: flavivirus cap methylation enzyme inhibition – biochemical, confirmation dose response, primary screen (AID 588689). The following applies: Dengue-2 NS5 methyltransferase capping enzyme assay, at 25 µM, stronger effect = higher value.
[1] abbreviates: measured here: pilot screen replicate inhibition.

The structures appear in SMILES notation. About 1,000 (0.29%) of roughly 340,000 compounds were called active. Cut-off read from the data, not from the text of the source: inconclusive = inhibition above about 29% without an active follow-up result; inactive = below that. A selection follows. Results with a measured potency or affinity are listed apart.

Regarding `COc1ccc(-n2cccc2C=O)cc1`, the inhibition is -11.6% (inactive).
On the same count and under the same terms, under `Cc1cc2nc3s/c(=C/c4ccc(-c5ccccc5C(=O)O)o4)c(=O)n3c2cc1C` stands -33.6% (inactive); under `CCOC(=O)CSc1nc(N)c(C#N)c(-c2ccc(OCC)cc2)c1C#N`, -3.48% (inactive).
Consider `Cc1cc2nc(/C(C#N)=C\c3ccc(-c4ccccc4C(=O)O)o3)[nH]c2cc1C`, for which the inhibition was -2.36% (inactive).
On the same count and under the same terms, under `COc1cc(/C=C2\C(C)=C(C#N)c3nc(N)c(C#N)c(C)c32)ccc1OCC(=O)O` stands -6.96% (inactive); under `O=C1OC(c2ccccc2)=CC1=Cc1ccccc1O`, -6.29% (inactive).
On the same count and under the same terms, under `CC1CCCC(NC(=O)C2N(CCCN3CCCC3)C(=O)C3C(C(=O)Nc4ccc(Cl)cc4)C4C=CC32O4)C1C` (stereo not drawn) stands -9.14% (inactive); under `Cc1cc(C)cc(NC(=O)COC(=O)Cc2ccccc2F)c1`, -2.95% (inactive); under `CS(=O)(=O)NCc1nnc(SCc2c(F)cccc2Cl)o1`, -7.53% (inactive).
Same read-out and setting: the figure for `C=CCn1c(SCC(=O)/C(C#N)=C(\C)N)nnc1C1CCCCC1` is -2.77% (inactive).
`CCN(C[C@H]1N[C@@](C)(C(=O)OC)[C@H]2C(=O)N(C)C(=O)[C@@H]12)S(=O)(=O)c1ccc(OC(F)(F)F)cc1`: the inhibition is -7.6% (inactive). Moreover, the inhibition under setting [1] worked out at 0.305%.
Consider `Cc1ccc(S(=O)(=O)NN2C(=O)/C(=C/c3ccc(F)cc3)SC2=S)cc1`, for which the inhibition is 9.54% (inactive).
Same read-out and setting: under `Cc1ccc(S(=O)(=O)NN2C(=O)/C(=C/c3cccnc3)SC2=S)cc1` stands 14.3% (inactive).
Same read-out and setting: under `O=C1/C(=C/C=C/c2ccco2)SC(=S)N1NS(=O)(=O)c1ccccc1` stands 64.5% (inactive); under `O=C1/C(=C\c2ccc(Br)cc2)SC(=S)N1NS(=O)(=O)c1ccccc1`, -8.31% (inactive).
Still for that read-out and setting: the figure for `O=C1/C(=C/c2ccccn2)SC(=S)N1NS(=O)(=O)c1ccccc1` is 8.55% (inactive); for `O=S(=O)(NCc1nc2ccccc2[nH]1)c1ccccc1` it is -2.6% (inactive); for `CC(=O)N1C(=O)/C(=C2\SC(=S)N(NS(=O)(=O)c3ccc(C)cc3)C2=O)c2ccccc21` it is 5.31% (inactive).
With `O=C(NC1CC1)C1=C[C@@H](c2csc3ccccc23)C[C@@H](OCc2ccc(CO)cc2)O1`, the inhibition is -6.54% (inactive).
For `O=C(COC(=O)C1CC2CCCC(C1)C2=O)Nc1nc(-c2ccc(F)c(F)c2)cs1` (stereo not drawn), the inhibition was 11% (inactive).
With `CN(C)C(=O)c1ccc(NC(=O)c2cccc(S(=O)(=O)N3CCCc4ccccc43)c2)cc1`, the inhibition was 4.32% (inactive).
`CC(NC(=O)c1cccnc1)C(c1cccs1)N1CCOCC1` (stereo not drawn): the inhibition was 0% (inactive).
Consider `CSc1cccc(NC(=O)C2CCN(S(=O)(=O)c3cnc[nH]3)CC2)c1`, for which the inhibition was -4.39% (inactive).
In the case of `COc1cccc(CNC(=O)c2cccc(NC(=O)C3=C(C)OCCS3)c2)c1`, the inhibition was -1.39% (inactive).
The same measure, in the same setting: under `O=C(Nc1cccc([N+](=O)[O-])c1)N1CCCCCC1` stands -0.65% (inactive).
The same measure, in the same setting: under `CC(C)OCCCNC(=O)c1ccc(NS(C)(=O)=O)cc1` stands 0% (inactive); under `Cc1cc(C)c(C(=O)c2ccccc2)c(C)c1`, -9.32% (inactive); under `O=S(=O)(c1ccccc1)N1CCC2(CC1)CO2`, -6.64% (inactive).
Still for that read-out and setting: the figure for `O=C1/C(=C/c2cccnc2)SC(=S)N1NS(=O)(=O)c1ccccc1` is 5.88% (inactive).
On to `CCN1C[C@@H]2[C@@H]3C(=O)N(C)C(=O)[C@@H]3[C@](Cc3ccccc3)(C1=O)N2C(=O)c1ccccc1`, for which the inhibition is 1.65% (inactive).
As for `CC(=O)C1=C(O)C(=O)N(c2ccc(C)cc2)C1c1ccc([N+](=O)[O-])cc1` (stereo not drawn), the inhibition was 2.73% (inactive).
Same read-out and setting: under `COc1cc(CN2CCCCCC2)c([N+](=O)[O-])cc1OC` stands 0% (inactive); under `COc1ccc(Cl)cc1NC(=O)CN(C)C(=O)c1ccc(OCc2ccccc2)c(OC)c1`, -1.46% (inactive); under `O=C(CCCN1C(=O)/C(=C/c2ccccc2Cl)SC1=S)NNC(=O)c1ccc(Cl)cc1`, 28.1% (inactive).
With `CN1CCN(C(=O)CCN2C(=O)/C(=C\c3ccc(Cl)cc3Cl)SC2=S)CC1`, the inhibition is 0% (inactive).
Still for that read-out and setting: the figure for `O=C(CCCN1C(=O)/C(=C/c2ccccc2Cl)SC1=S)NNC(=O)c1ccc(Cl)cc1Cl` is 3.09% (inactive); for `O=C(COc1ccc(Cl)cc1Cl)NN1C(=O)/C(=C\c2ccc(Cl)cc2)SC1=S` it is 0% (inactive).
Same read-out and setting: under `O=S(=O)(c1ccc(Cl)cc1)n1c(Cc2ccccc2)nc2ccccc21` stands -6.41% (inactive); under `CC(C)N(CC#CCC(O)(c1ccccc1)c1ccccc1)C(C)C`, -5.16% (inactive); under `Cc1ccc(Cl)cc1NC(=O)CN1C(=O)NC2(CCCCCC2)C1=O`, 3% (inactive).
Same read-out and setting: under `COCCNC(=O)CCn1nc(-c2ccc(C)cc2)c2ccccc2c1=O` stands -3.27% (inactive).
For `NC(=O)c1sc2cc(C(F)(F)F)cnc2c1-c1ccccc1`, the inhibition was 1.48% (inactive).
In the case of `NC(=O)CC(NC(=O)c1ccccc1)c1ccc(NCCCN2CCCC2=O)c([N+](=O)[O-])c1` (stereo not drawn), the inhibition was -0.79% (inactive).
On the same count and under the same terms, under `CO[C@H]1C=CO[C@@]2(C)Oc3c(C)c(O)c4c(O)c(c(C=NN5CCN(C)CC5)c(O)c4c3C2=O)NC(=O)C(C)=CC=C[C@H](C)[C@H](O)[C@@H](C)[C@@H](O)[C@@H](C)[C@H](OC(C)=O)[C@@H]1C` stands -3.66% (inactive); under `CO[C@H]1/C=C/O[C@@]2(C)Oc3c(C)c(O)c4c(O)c(c(C=NN5CCN(C)CC5)c(O)c4c3C2=O)NC(=O)/C(C)=C\C=C\[C@H](C)[C@H](O)[C@@H](C)[C@@H](O)[C@@H](C)[C@H](OC(C)=O)[C@@H]1C`, 6.59% (inactive).
Still for that read-out and setting: under `C=CCOc1ccc(/C=N/NC(=O)C(C)Sc2ccccn2)cc1OC` (stereo not drawn) stands -7.22% (inactive); under `Cc1ccc(S(=O)(=O)N(C)C)cc1NC(=O)COC(=O)C1(c2ccccc2)CC1`, -4.44% (inactive).
As for `O=[N+]([O-])c1ccccc1S(=O)(=O)Nc1ccc(S(=O)(=O)Nc2nccs2)cc1`, the inhibition is 3.56% (inactive).
The same measure, in the same setting: under `O=[N+]([O-])c1cccc(S(=O)(=O)Nc2ccc(S(=O)(=O)Nc3nccs3)cc2)c1` stands -3.24% (inactive); under `C/C(=N\NC(=O)c1cc(C)nc2ccccc12)c1ccccn1`, -2.29% (inactive).
On the same count and under the same terms, under `CC(=O)NC1=NN(C(C)=O)C(c2ccc(C(C)C)cc2)S1` (stereo not drawn) stands 0.65% (inactive).
Same read-out and setting: the figure for `COc1ccc(O)c(C(=O)c2cc(SCC(=O)O)c3nc4sc5c(c4c(=O)n3c2)CCCC5)c1` is 69.1% (inactive); for `O=C(O)CSc1cc(C(=O)c2ccccc2O)cn2c(=O)c3c(-c4ccccc4)csc3nc12` it is 36.4% (inactive).
With `CCc1cc(C(=O)N(Cc2ccccc2)c2c(N)n(CCOC)c(=O)[nH]c2=O)sc1C`, the inhibition was -5.81% (inactive).
`CC(/C=C1\SC(=S)N(NC(=O)c2cccc(O)c2)C1=O)=C\c1ccccc1`: the inhibition was -2.56% (inactive).
The same measure, in the same setting: the figure for `CC(/C=C1\SC(=S)N(NC(=O)c2ccccc2C)C1=O)=C\c1ccccc1` is 2.21% (inactive).
Still for that read-out and setting: under `CC(/C=C1\SC(=S)N(NC(=O)c2ccc(C)cc2)C1=O)=C\c1ccccc1` stands -6.45% (inactive); under `CC(/C=C1\SC(=S)N(NC(=O)c2ccc(O)cc2)C1=O)=C\c1ccccc1`, 2.55% (inactive).
Still for that read-out and setting: under `COc1ccc([C@H]2/C=C\CN(S(=O)(=O)c3ccc(C)cc3)[C@@H](C)C(=O)N2Cc2ccc(F)cc2)cc1` stands -6.14% (inactive); under `CC1CCCCN1CCCNC(=O)CN1C(=O)CSc2ccc(S(=O)(=O)N3CCOCC3)cc21` (stereo not drawn), 0.89% (inactive); under `Cc1ccnc(SCC(=O)N2CCC(C(N)=O)CC2)n1`, 5.18% (inactive).
Take `O=C1CSCC(=O)N1Cc1ccc(Cl)c(Cl)c1`: the inhibition is 1.96% (inactive).
Same read-out and setting: under `CCC(Oc1ccccc1)C(=O)NCCOC` (stereo not drawn) stands -3.68% (inactive); under `CCOC(=O)c1c(/N=C/c2cc(OC)cc([N+](=O)[O-])c2O)sc(C)c1C`, -0.36% (inactive).
Consider `CCOC(=O)c1c(/N=C/c2cccc([N+](=O)[O-])c2O)sc2c1CCC2`, for which the inhibition was 25.2% (inactive).
For the compound `O=C(CCC(=O)c1ccc(F)cc1)Nc1cc(Cl)cc(Cl)c1`, the inhibition is -2.06% (inactive).
On to `CCCc1cc(C(=O)Cc2ccc(C(=O)OCC)o2)c(O)cc1O`, for which the inhibition was -23.9% (inactive).
On the same count and under the same terms, under `CCOC(=O)c1ccc(CC(=O)c2ccc(O)cc2O)o1` stands -4.07% (inactive); under `Nc1ccc(C(=O)N/N=C/c2cn(Cc3ccccc3F)c3ccccc23)cc1`, -1.3% (inactive); under `O=C(O)c1ccc(N/N=C/c2cn(Cc3ccc(F)cc3)c3ccccc23)cc1`, 9.41% (inactive).
The same measure, in the same setting: the figure for `COc1ccc(OCC(O)CN2CCOCC2)cc1` (stereo not drawn) is 7.33% (inactive); for `Cc1ccc[n+](-c2[nH]c(=O)sc2/C=N/N=C(\[O-])c2cccnc2)c1` it is 7.25% (inactive); for `Cc1ccc(NS(=O)(=O)c2ccc(NS(=O)(=O)c3cccs3)cc2)cc1` it is -2.07% (inactive).
Still for that read-out and setting: under `Cc1ccc(NS(=O)(=O)c2cccs2)nc1` stands -0.32% (inactive); under `O=C(C[n+]1ccn(CCCNP2(=O)C=C(c3ccccc3)OC(c3ccccc3)=C2)c1)c1cccs1`, 6.89% (inactive); under `Cc1cccc(COCC(Cc2ccccc2)N2CCN(C(=O)c3cccc(C)c3)CCC2=O)c1` (stereo not drawn), -1.6% (inactive).
Turning to `COc1ccc(-c2noc(CCC(=O)N3CCN(c4ccccc4C)CC3)n2)cc1`, the inhibition is -3.97% (inactive). Under setting [1], the inhibition was -0.01%.
Taken in the same sequence, the figures for `COc1cccc2c1-c1c(O)cccc1C2=O` were 9.88% (inactive) and 6.38%.
On to `O=C(O)c1cc(O)c2c(c1)C(=O)c1cccc(O)c1C2=O`, for which the inhibition is 5.97% (inactive).
Same read-out and setting: the figure for `Nc1ncn(C(=S)Nc2ccccc2)n1` is 5.4% (inactive); for `COc1cc(OC)cc(-c2nnc(Nc3nc4c(F)cccc4s3)o2)c1` it is 0% (inactive).
The same measure, in the same setting: under `COc1cccc(-c2nnc(Nc3nc4c(F)cccc4s3)o2)c1` stands 3.39% (inactive).
Still for that read-out and setting: under `Cc1nc2cc(N3CCOCC3)c(NC(=O)C3CC3)cc2c(=O)n1Cc1ccccc1` stands 0% (inactive); under `O=C(CSC1=NS(=O)(=O)c2ccccc21)Nc1ccccc1`, 25.7% (inactive).
With `O=S1(=O)N=C(SCCO)c2ccccc21`, the inhibition is 1.39% (inactive).

As usually defined, the inhibition is the drop in the measured response relative to a control, in per cent.

Source of the values: PubChem BioAssay AID588689 (Southern Research Specialized Biocontainment Screening …, 2011).
